Experimental findings from PubChem BioAssay (NCI) are described below.

This is part of a sample that, as a whole, favours compounds with a hit. Of some 79,000 tested, about 15% had one in any assay. Values without a mark were called inactive. The source made the active and inactive calls. No stated cut-off is given here; in the data, active means growth inhibition above about 70%; inactive means the rest.

The nature of the first assay: NCI Yeast Anticancer Drug Screen. Data for the bub3 strain (AID 167). As to conditions: S. cerevisiae bub3 mutant strain, at 50.0 µM (retest, dose inferred, filed as 5.0), stronger effect = higher value. In a few lines: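 In this screen, a yeast mutant lacking normal mitotic checkpoint function is challenged with compound. Relative growth versus vehicle gives the inhibition value.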
With `CCOC(=O)/C=C(\CC(=O)OCC)C(=O)OCC`, the growth inhibition is 25%.

For the molecule `Cc1cc(Cl)cc2c1NC(=O)C2(O)C(C)C(=O)c1ccc(Cl)cc1` (stereo not given), the growth inhibition is 99% (active).

Take `C=CS(=O)(=O)c1ccc([N+](=O)[O-])cc1`: the growth inhibition is 98% (active).

As for `Oc1cc(Br)ccc1/C=N/Nc1ccccn1`, the growth inhibition is 46%.

For `CC(C)C(CC(C)(C)C)OC(=O)Nc1cccc2ccccc12` (stereo not given), the growth inhibition was 96% (active).

Regarding `CC(=O)[O-].O=C(N/N=C/c1ccccc1[O-])c1ccccc1.[Zn+2]`, the growth inhibition is 70% (active).

Turning to `COc1cc(C2C(C(=O)Nc3ccc(Cl)c(Cl)c3)=C(C)NC(C)=C2C(=O)Nc2ccc(Cl)c(Cl)c2)ccc1O`, the growth inhibition was 13%.

For the molecule `[Ce+3].[Cl-].[O-]/N=C(\c1ccccc1)c1ccccn1.[O-]/N=C(\c1ccccc1)c1ccccn1.[O-]/N=C(\c1ccccc1)c1ccccn1`, the growth inhibition was 95% (active).

On to `CCCCCCCCN1C(=O)c2ccccc2S1(=O)=O`, for which the growth inhibition is 96% (active).

In the case of `CC(=O)N(C1=C(Cl)C(=O)c2ccccc2C1=O)c1ccc(C)cc1`, the growth inhibition was 99% (active).

For `COc1ccc(Cl)c(-c2cc(OC)c(N=N/C(=N/Nc3ccc([N+](=O)[O-])cc3)c3ccc([N+](=O)[O-])cc3)cc2Cl)c1`, the growth inhibition is 5%.

For the molecule `CCOC(=O)CSC(=S)N1CCOCC1`, the growth inhibition was -6%.

In the case of `CC1(C)COC(c2cccc(C(O)c3ccc(Cl)cc3)c2)=N1` (stereo not given), the growth inhibition is 99% (active).

Turning to `COc1ccc(/C=C/C(C(=O)O)C(=O)O)cc1`, the growth inhibition was 88% (active).

As to `COc1ccc2c(Cc3ccc(O)cc3)cncc2c1O`, the growth inhibition is -4%.

In the case of `COC1=CC23C=CC1[C@@H](c1ccccc1)C2=C(C)C(=O)N3C(=O)NC1CCCCC1` (stereo not given in full), the growth inhibition was -8%.

On to `O=c1c2c3c(sc2nc2n1N=C(c1ccc(Br)cc1)CS2)CCCC3`, for which the growth inhibition is -10%.

As to `Cc1noc(NS(=O)(=O)c2ccc(N=Nc3cc(N=Nc4ccc(S(=O)(=O)Nc5onc(C)c5C)cc4)c4c(NC(=O)C(Cl)Cl)cccc4c3O)cc2)c1C` (tested in a mixture with another compound), the growth inhibition was 56%.

As to `CC(=O)OC1=CC2(OC(C)=O)CC(C)(C)C1C1C(=O)C=CC(=O)C12` (stereo not given), the growth inhibition is 14%.

Turning to `COC1CCC(/C(C#N)=C/c2ccco2)CC1` (stereo not given), the growth inhibition was 58%.

As for `CCN(CC)CCNc1cc(C)nc2c1ccc1c2ccc2c(NCCN(CC)CC)cc(C)nc21`, the growth inhibition was 90% (active).

Regarding `O=c1sc(=S)[nH]c2ccccc12`, the growth inhibition is 7%.

On to `Oc1c(Br)ccc2c(O)c(Br)ccc12`, for which the growth inhibition was 97% (active).

Consider `Nc1ccccc1CCc1ccccc1`, for which the growth inhibition was 74% (active).

For the molecule `Cc1cc2c(cc1O)CC[C@@H]1[C@@H]2CC[C@]2(C)[C@@H](O)CC[C@@H]12`, the growth inhibition is -29%.

Take `O=c1c2ccccc2sc2c([N+](=O)[O-])ccc(NCCNCCO)c12`: the growth inhibition was 99% (active).

For the molecule `NC(=S)NNc1c([N+](=O)[O-])cnn(-c2ccccc2)c1=O`, the growth inhibition is 21%.

On to `COc1ccccc1NC(=O)c1ccccc1F`, for which the growth inhibition was 9%.

On to `COc1ccc(/C=C2\SC(=S)N(/C=C(/C#N)C(=O)c3ccc4ccccc4c3)C2=O)cc1OC`, for which the growth inhibition is 98% (active).

With `COC(=O)C1(OC(=O)CCC(=O)O)C(=O)NC2=C1C(=O)c1ccccc1C2=O` (stereo not given), the growth inhibition is 16%.

Turning to `Cc1cc(=O)c2c(ccc3cc4ccccc4cc32)[nH]1`, the growth inhibition was 22%.

Take `CCc1nc(N)nc(N)c1-c1ccc(N(C)Cc2ccccc2)c([N+](=O)[O-])c1`: the growth inhibition was 34%.

As for `O=C1CSC(c2ccccc2O)N1c1ccc(-n2c(-c3ccccc3)nc3ccccc3c2=O)cc1` (stereo not given), the growth inhibition is 56%.

With `O=C(C[P+](c1ccccc1)(c1ccccc1)c1ccccc1)c1ccc(Br)cc1`, the growth inhibition is 97% (active).

As to `O=NN(CCCl)C(=O)Oc1ccc(OC(=O)N(CCCl)N=O)cc1`, the growth inhibition is 93% (active).

On to `Cc1cccc(C[N+](C)(C)CCCO)c1C`, for which the growth inhibition was 1%.

For the molecule `CC(C)NC(=O)OCCS(=O)c1c(Cl)c(Cl)nn1C` (stereo not given), the growth inhibition is 75% (active).

`COC1=CC(=O)[C@H]2CC(C)=CC[C@]2(C)C1=O`: the growth inhibition is 0%.

As to `Oc1ccc(O)c2c(O)c3ccccc3c(O)c12`, the growth inhibition is 82% (active).

Take `O=[N+]([O-])c1cc(Br)cc(Br)c1O`: the growth inhibition was 30%.

Still in this assay, the particulars now being: S. cerevisiae bub3 mutant strain, at 50.0 µM, stronger effect = higher value.
`CCOC(=O)/C=C(\CC(=O)OCC)C(=O)OCC`: the growth inhibition was 99.5% (active).

Turning to `Cc1cc(Cl)cc2c1NC(=O)C2(O)C(C)C(=O)c1ccc(Cl)cc1` (stereo not given), the growth inhibition is 99.5% (active).

Consider `C=CS(=O)(=O)c1ccc([N+](=O)[O-])cc1`, for which the growth inhibition is 99.3% (active).

As to `Oc1cc(Br)ccc1/C=N/Nc1ccccn1`, the growth inhibition is -3.4%.

`CC(C)C(CC(C)(C)C)OC(=O)Nc1cccc2ccccc12` (stereo not given): the growth inhibition is 61.1%.

Turning to `CC(=O)[O-].O=C(N/N=C/c1ccccc1[O-])c1ccccc1.[Zn+2]`, the growth inhibition was 0.3%.

Consider `COc1cc(C2C(C(=O)Nc3ccc(Cl)c(Cl)c3)=C(C)NC(C)=C2C(=O)Nc2ccc(Cl)c(Cl)c2)ccc1O`, for which the growth inhibition is 91.2% (active).

`[Ce+3].[Cl-].[O-]/N=C(\c1ccccc1)c1ccccn1.[O-]/N=C(\c1ccccc1)c1ccccn1.[O-]/N=C(\c1ccccc1)c1ccccn1`: the growth inhibition was 88.3% (active).

Regarding `CCCCCCCCN1C(=O)c2ccccc2S1(=O)=O`, the growth inhibition was 89.2% (active).

As to `CC(=O)N(C1=C(Cl)C(=O)c2ccccc2C1=O)c1ccc(C)cc1`, the growth inhibition is 96.5% (active).

As to `COc1ccc(Cl)c(-c2cc(OC)c(N=N/C(=N/Nc3ccc([N+](=O)[O-])cc3)c3ccc([N+](=O)[O-])cc3)cc2Cl)c1`, the growth inhibition was 44.5%.

`CCOC(=O)CSC(=S)N1CCOCC1`: the growth inhibition was -3.9%.

With `CC1(C)COC(c2cccc(C(O)c3ccc(Cl)cc3)c2)=N1` (stereo not given), the growth inhibition was 52.5%.

On to `COc1ccc(/C=C/C(C(=O)O)C(=O)O)cc1`, for which the growth inhibition was 82.5% (active).

`COc1ccc2c(Cc3ccc(O)cc3)cncc2c1O`: the growth inhibition was 71.5% (active).

For `COC1=CC23C=CC1[C@@H](c1ccccc1)C2=C(C)C(=O)N3C(=O)NC1CCCCC1` (stereo not given in full), the growth inhibition is 65%.

Turning to `O=c1c2c3c(sc2nc2n1N=C(c1ccc(Br)cc1)CS2)CCCC3`, the growth inhibition was -24.5%.

For `Cc1noc(NS(=O)(=O)c2ccc(N=Nc3cc(N=Nc4ccc(S(=O)(=O)Nc5onc(C)c5C)cc4)c4c(NC(=O)C(Cl)Cl)cccc4c3O)cc2)c1C` (tested in a mixture with another compound), the growth inhibition is 49.1%.

`CC(=O)OC1=CC2(OC(C)=O)CC(C)(C)C1C1C(=O)C=CC(=O)C12` (stereo not given): the growth inhibition is 73.8% (active).

Consider `COC1CCC(/C(C#N)=C/c2ccco2)CC1` (stereo not given), for which the growth inhibition is 79.6% (active).

For `CCN(CC)CCNc1cc(C)nc2c1ccc1c2ccc2c(NCCN(CC)CC)cc(C)nc21`, the growth inhibition was 96% (active).

For `O=c1sc(=S)[nH]c2ccccc12`, the growth inhibition was 67.5%.

Regarding `Oc1c(Br)ccc2c(O)c(Br)ccc12`, the growth inhibition was 90.8% (active).

In the case of `Nc1ccccc1CCc1ccccc1`, the growth inhibition was 90.8% (active).

As for `Cc1cc2c(cc1O)CC[C@@H]1[C@@H]2CC[C@]2(C)[C@@H](O)CC[C@@H]12`, the growth inhibition was 37.5%.

Consider `O=c1c2ccccc2sc2c([N+](=O)[O-])ccc(NCCNCCO)c12`, for which the growth inhibition is 88.5% (active).

`NC(=S)NNc1c([N+](=O)[O-])cnn(-c2ccccc2)c1=O`: the growth inhibition was -4.75%.

As for `COc1ccccc1NC(=O)c1ccccc1F`, the growth inhibition is -3.5%.

Consider `COc1ccc(/C=C2\SC(=S)N(/C=C(/C#N)C(=O)c3ccc4ccccc4c3)C2=O)cc1OC`, for which the growth inhibition was 98.6% (active).

For `COC(=O)C1(OC(=O)CCC(=O)O)C(=O)NC2=C1C(=O)c1ccccc1C2=O` (stereo not given), the growth inhibition is 32.9%.

Consider `Cc1cc(=O)c2c(ccc3cc4ccccc4cc32)[nH]1`, for which the growth inhibition was 39.6%.

For `CCc1nc(N)nc(N)c1-c1ccc(N(C)Cc2ccccc2)c([N+](=O)[O-])c1`, the growth inhibition was 10.1%.

On to `O=C1CSC(c2ccccc2O)N1c1ccc(-n2c(-c3ccccc3)nc3ccccc3c2=O)cc1` (stereo not given), for which the growth inhibition was 74.8% (active).

Turning to `O=C(C[P+](c1ccccc1)(c1ccccc1)c1ccccc1)c1ccc(Br)cc1`, the growth inhibition is 97.7% (active).

Turning to `O=NN(CCCl)C(=O)Oc1ccc(OC(=O)N(CCCl)N=O)cc1`, the growth inhibition is 84.5% (active).

Take `Cc1cccc(C[N+](C)(C)CCCO)c1C`: the growth inhibition is -1.9%.

On to `CC(C)NC(=O)OCCS(=O)c1c(Cl)c(Cl)nn1C` (stereo not given), for which the growth inhibition is 97% (active).

Consider `COC1=CC(=O)[C@H]2CC(C)=CC[C@]2(C)C1=O`, for which the growth inhibition is 3.35%.

Turning to `Oc1ccc(O)c2c(O)c3ccccc3c(O)c12`, the growth inhibition is 65.7%.

As for `O=[N+]([O-])c1cc(Br)cc(Br)c1O`, the growth inhibition was 75.8% (active).
